# Reference: article PMC4336329 (PLoS ONE, 2015)
# Hit rate of the full screen: of about 310,000 compounds, about 14,000 (4.5%) showed an effect of 50% or more. Effects have a minus sign here. Many of the other results were omitted from the sample, so strong results are more common in it than they were.
# Biological target: human ether-à-go-go-related gene (hERG) potassium channel (human, UniProt Q12809)
# Assay: primary screen, population patch clamp on CHO cells stably expressing hERG; higher = less effect of the substance
# 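Further: peak tail current of the secondary pulse compared with the same well before compound.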
# human ether-à-go-go-related gene (hERG) potassium channel, sequence (Q12809 whole entry, looked up): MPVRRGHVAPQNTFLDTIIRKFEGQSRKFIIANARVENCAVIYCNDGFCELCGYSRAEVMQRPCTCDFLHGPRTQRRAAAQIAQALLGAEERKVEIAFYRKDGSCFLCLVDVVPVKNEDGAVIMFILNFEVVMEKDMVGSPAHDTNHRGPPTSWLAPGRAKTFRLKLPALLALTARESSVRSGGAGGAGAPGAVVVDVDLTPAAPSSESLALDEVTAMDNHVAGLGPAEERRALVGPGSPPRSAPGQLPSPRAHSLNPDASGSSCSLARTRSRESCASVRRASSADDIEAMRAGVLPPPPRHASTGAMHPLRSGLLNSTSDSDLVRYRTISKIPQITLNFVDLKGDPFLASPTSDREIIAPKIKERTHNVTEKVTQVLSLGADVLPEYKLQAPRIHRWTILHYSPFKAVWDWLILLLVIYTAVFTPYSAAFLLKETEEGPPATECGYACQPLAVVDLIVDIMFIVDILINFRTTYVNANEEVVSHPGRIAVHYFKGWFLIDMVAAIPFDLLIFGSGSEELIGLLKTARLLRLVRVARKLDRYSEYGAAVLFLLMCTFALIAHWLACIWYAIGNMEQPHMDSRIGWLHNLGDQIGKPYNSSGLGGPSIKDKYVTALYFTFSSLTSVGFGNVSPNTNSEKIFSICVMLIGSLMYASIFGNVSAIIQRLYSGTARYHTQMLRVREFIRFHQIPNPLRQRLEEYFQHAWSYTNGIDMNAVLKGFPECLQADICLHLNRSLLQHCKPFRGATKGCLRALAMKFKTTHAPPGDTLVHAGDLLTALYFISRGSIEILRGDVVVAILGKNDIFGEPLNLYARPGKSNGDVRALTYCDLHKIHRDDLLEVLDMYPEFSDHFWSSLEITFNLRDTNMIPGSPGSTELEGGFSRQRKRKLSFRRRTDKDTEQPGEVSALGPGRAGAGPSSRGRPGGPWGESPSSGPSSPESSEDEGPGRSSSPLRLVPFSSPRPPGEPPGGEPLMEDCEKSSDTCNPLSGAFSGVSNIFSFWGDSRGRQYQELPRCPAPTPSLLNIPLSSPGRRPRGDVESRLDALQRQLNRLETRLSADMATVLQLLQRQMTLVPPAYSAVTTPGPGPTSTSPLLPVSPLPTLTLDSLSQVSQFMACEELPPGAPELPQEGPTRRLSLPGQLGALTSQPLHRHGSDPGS
row,SMILES,"hERG current change (%, negative = inhibition) at 10uM [%]"
1,O=C(NCc1cccnc1)C1CC(=O)N(c2ccc(F)cc2)C1 (centres unmarked),-15.1
2,COc1ccc2c(c1)c(CC(=O)Nc1ccc(C)cc1)c(C)n2C(=O)c1ccc(Cl)cc1,-20.4
3,CN(C1CCCCC1)S(=O)(=O)c1ccc(S(=O)(=O)N2CCN(C(=O)c3ccccc3F)CC2)cc1,-12.2
4,CC1CCN(CCCNC(=O)CN2CCN(Cc3ccc(Cl)cc3)C2=O)CC1,-55.2
5,Cc1ccc(S(=O)(=O)N2CCN(c3ccc([N+](=O)[O-])c4cccnc34)CC2)cc1,-9.52
6,Cc1ccc(S(=O)(=O)N2CCN(C(=O)c3ccc([N+](=O)[O-])cc3)C2)cc1,-60
7,CC1=NNC(=O)C1CCC(=O)N/N=C\c1ccccc1[N+](=O)[O-] (centres unmarked),0.38
8,CC(=O)c1ccc(N2CCN(C(=O)c3cc(-c4ccc5c(c4)OCO5)nc4ccccc34)CC2)cc1,2.88
9,CCOC(=O)c1cc2sccc2n1CCCN1C(=O)c2ccccc2C1=O,6.01
10,O=C(c1ccco1)N1CCN(C(=O)c2cc(Cl)nc3ccccc23)CC1,-35.2
11,O=C(N/N=C/c1ccncc1)c1ccc(NS(=O)(=O)c2cccs2)cc1,8.88
12,O=C1CS/C(=N\N=C\c2ccccc2Cl)N1CC1CC1,12.3
13,Cn1c2ccccc2c2nnc(NN)nc21,12.2
14,Cc1ccc(C)c(NC(=O)CSc2nnc3n2CCCCC3)c1,11
15,Cl.FC(F)(F)c1ccc(CN2CCNCC2)cc1,0.155
16,CN(CC(=O)Nc1ccc(F)c(F)c1F)C(=O)c1ccc(-n2cncn2)cc1,-63.8
17,O=C(O)CN1CCN(CC(=O)O)CCN(CC(=O)O)CCN(CC(=O)O)CC1,7.18
18,COC(=O)c1c(NC(=S)NN2CCOCC2)sc2c1CCCC2,8.03
19,COc1ccccc1CC(=O)Nc1ccc(S(=O)(=O)N2CCN(C)CC2)cc1,14.4
20,O=C(NCc1cccs1)c1cc(S(=O)(=O)N2CCOCC2)c(Cl)cc1Cl,-81.6
21,O=C1NC(=O)N(c2ccccc2)C(=O)/C1=C/c1coc2ccc(O)cc2c1=O,-6.18
22,Cc1ccc(CSc2ccc(S(=O)(=O)N3CCCC3)cn2)cc1,-4.27
23,Cc1cccn2c(=O)c3cc(C(=O)NCC4CCCO4)c(=N)n(C4CCCCC4)c3nc12 (centres unmarked),-77.3

row,SMILES,"hERG current change (%, negative = inhibition) at 10uM [%]"
1,Cn1c(O)c(/C=C2\N=c3ccccc3=C2CCNC(=S)NC2CC2)c(=O)n(C)c1=O,-44.6
2,COCCN(C(=O)CSc1nc2ccc(Cl)cc2[nH]1)c1c(N)n(Cc2ccccc2)c(=O)[nH]c1=O,-7.02
3,O=C(Nc1c2c(nn1-c1ccc(F)cc1)CS(=O)C2)c1ccc(S(=O)(=O)N2CCOCC2)cc1 (centres unmarked),21.9
4,COc1ccc(OC)c(N2Cc3ccccc3C2)c1,12
5,Cc1noc(/C=C/N(C)C)c1S(=O)(=O)N1CCCC(C(=O)N2CCc3ccccc32)C1 (centres unmarked),13
6,CCOC(=O)c1c(C)nsc1NC(=O)C1CCCCC1,17.3
7,CC(C)(C)c1ccc(-n2nc(C(N)=O)c(O)cc2=O)cc1,12.9
8,COc1ccc(S(=O)(=O)N2CCN(CC(=O)c3ccc(O)c(O)c3)CC2)cc1,-45
9,O=C(CNC(c1ccccc1)c1ccccc1)Nc1cc([N+](=O)[O-])ccc1Cl,10.7
10,CCCc1c(C(=O)N/N=C(/C)c2ccncc2)nnn1-c1nonc1N,0.629
11,CN1CCN(c2oc(-c3ccccc3F)nc2S(=O)(=O)c2ccc(Cl)cc2)CC1,-57.6
12,CCN(c1ccccc1)S(=O)(=O)c1ccc(C(=O)Nc2ccccn2)cc1,-8.37
13,Cc1ccc2oc(=O)c3cnn(CC(=O)N(CCN(C)C)Cc4ccco4)c3c2c1,-25.7
14,Cc1cc(NC(=O)c2cc([N+](=O)[O-])ccc2Cl)no1,8.65
15,CCOC(=O)N1CCN(c2nnc(-c3ccc(C)cc3)c3ccccc23)CC1,-70.1
16,O=C(OCC(=O)N1CCN(C(=O)c2ccco2)CC1)c1cc(-c2ccccc2)nc2ccccc12,-60.3
17,O=C(O)c1c(-n2cccc2)sc2c1CCCC2,24.4
18,Cc1onc(-c2ccccc2)c1C(=O)NC(C)c1ccc2c(c1)OCO2 (centres unmarked),27.7
19,Cc1cc(C)c(OCC(=O)Nc2nnc(-c3ccco3)o2)c(C)c1,1.74
20,Cl.O=S(=O)(NCC(c1ccco1)N1CCCCC1)c1ccccc1C(F)(F)F (centres unmarked),-6.8
21,COc1ccc(CN2CCN(C(=O)CCC(=O)Nc3nnc(CC(C)C)s3)CC2)cc1F,-17.9
22,C/C(=N\OCC(=O)NC12CC3CC(CC(C3)C1)C2)c1cc2ccccc2o1,5.38
23,CCn1cnc2cc(NCc3ccc(OC)cc3)ccc21,-39.4

row,SMILES,"hERG current change (%, negative = inhibition) at 10uM [%]"
1,COc1ccc(C(=O)N/N=C(\C)Cn2nc([N+](=O)[O-])cc2C)cc1,-15.8
2,COC(=O)NNC(=O)c1ccc(Cl)cc1Cl,19.8
3,Brc1ccc(CN2C3=NCCCN3c3ccccc32)cc1.Cl,-74.2
4,CCCCc1nc(Cl)c(C#N)c2c1CSC(C)(C)C2,-13.1
5,O=C(N/N=C1/SCC(=O)N1Cc1ccco1)c1ccccc1F,20.1
6,COc1ccccc1CN1CCN(C(c2ccccc2)c2ccccc2)CC1.O=C(O)C(=O)O,-55.1
7,O=C(NCN1C(=O)C2C3C=CC(C3)C2C1=O)OC1CCCCC1 (centres unmarked),4.17
8,CN(C(=O)c1ccnn1C)C1CCCN(Cc2ccccc2F)C1 (centres unmarked),15.2
9,CCCn1c(NC(=O)c2cccc(S(=O)(=O)N3CCCC3)c2)nc2ccccc21,-28.8
10,O=C(CCCc1ccccc1)NCCS(=O)(=O)N1CCN(c2ccccc2F)CC1,-18.5
11,Cc1ccc(C(=O)NCC(=O)OCc2nnc(-c3ccccc3)o2)cc1,-31.6
12,Cc1cc(C(=O)N2CCCC(N3CCN(c4cccc(C(F)(F)F)c4)CC3)C2)c(C)o1 (centres unmarked),-23.2
13,Cc1ccc(NC(=O)c2ccccc2Br)cc1S(=O)(=O)N(C)C,-1.84
14,CCOC(=O)c1cc(CC)sc1NC(=O)CN1CCN(C(=O)c2ccco2)CC1,-67.2
15,CC1CCC(NC(=O)C(Cc2ccccc2)n2cccc2)CC1 (centres unmarked),-14.9
16,Cc1ccc(-n2c(=O)[nH]c3c(C(N)=O)nc(CC(C)C)nc32)cc1,4.8
17,Cc1c(CN2CCc3c([nH]c4ccccc34)C2C2CCCCC2)cnn1C (centres unmarked),-38.7
18,CCc1cc(=O)[nH]c(SCC(=O)Nc2cc(C)on2)n1,-4.55
19,COc1cc(OC)cc(C(=O)OCC(=O)NCc2ccc3c(c2)OCO3)c1,12.9
20,CCc1cccc(NC2c3ccccc3C(=O)N2c2cccnc2)c1 (centres unmarked),-10.2
21,CC(C)C(=O)Nc1sc2c(c1C(N)=O)CCN(Cc1ccccc1)C2.Cl,-108
22,Cn1c(=O)c2c(SCC(N)=O)nc(CC(C)(C)C)nc2n(C)c1=O,-10.5
23,CCCCOc1ccc(NC(=O)CN2CCN(CC)CC2)cc1.Cl,-15.9

row,SMILES,"hERG current change (%, negative = inhibition) at 10uM [%]"
1,O=C1NC(=O)C(Cc2ccccc2)(c2cccnc2)N1 (centres unmarked),17.7
2,COc1ccc(-c2oc3ccc(-c4cc(OC)c(OC)c(OC)c4)cc3c2-c2ccc(OC)cc2)cc1,13.6
3,COC(=O)CNc1nc(Cl)nc(Nc2ccc(C)cc2)n1,18.3
4,O=C(COc1ccc(S(=O)(=O)N2CCCC2)cc1Cl)NCc1cccnc1,-55
5,Cc1ccc(S(=O)(=O)N2CCN(CC(O)COc3ccccc3)CC2)cc1 (centres unmarked),-16.2
6,N#Cc1ccc(-c2ccc(OCC(O)CN3CCCCC3)cc2)cc1 (centres unmarked),-80.7
7,NC(=S)N/N=C/c1cn(-c2ccccc2)nc1-c1cccnc1,11.8
8,COc1ccc(Cl)cc1S(=O)(=O)N1CCC(C(=O)NCc2ccccn2)CC1,-7.12
9,COc1ccccc1N1CCN(C(=O)CCNS(=O)(=O)c2ccc(Br)s2)CC1,-31.3
10,CCOC(=O)c1ccc(NC(=O)c2ccnn2C)cc1,4.61
11,Cn1cc(C(=O)c2ccc(Cl)cc2)cc1-c1nc2ccccc2n1C,-47.9
12,Cc1ccc(NC(=O)C(=S)NCc2ccco2)cc1,7.1
13,COC1CCCN(Cc2c(C(=O)N3CCc4ccccc4C3)nc3ccc(Cl)cn23)C1 (centres unmarked),-35.9
14,Cc1cccc(C)c1NC(=O)CCS(=O)(=O)c1ccc(Br)cc1,31.2
15,COc1ccc(CN2CCC(CO)(CCOc3ccccc3)CC2)cc1C,-81.8
16,O=S1(=O)CCN(OCc2ccc(F)cc2Cl)CC1,34.4
17,Cc1ccc(CNC(=O)CN2C(=O)NC3(CC(C)CC(C)(C)C3)C2=O)cc1 (centres unmarked),-3.14
18,CC(C)(C)OC(=O)N1CCC(C(=O)NCC2CCCO2)CC1 (centres unmarked),16.5
19,CN(C)S(=O)(=O)N1CCN(CC(O)COc2ccc(-c3ccccc3)cc2)CC1 (centres unmarked),-27.3
20,COc1cccc(-c2nc3n(n2)C(c2cccs2)C(C(=O)Nc2cccnc2)=C(C)N3)c1 (centres unmarked),-72.3
